A selection: hits, their analogues and other compounds. The true share with any hit is near 2.9%.
KKLEB tox: cytotoxicity in KKLEB CF airway cells, primary screen, cytotoxicity control for CF NF-kB inhibitor project, cell-based, uHTS, fluorescence assay plates; 0.36% of 360,000 active; activity change (cytotoxicity), % at 5 µM; KKLEB CF airway cells viability, ATPlite luminescence, overnight; active compounds read low; cells stimulated with P. aeruginosa culture filtrate; AID 602141, 2011;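 active = corrected activity change at or below -50% at 5 µM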
CF NFkB inh: inhibitors of PAF-induced NF-kB signaling, primary screen, cell-based, GFP fluorescence, uHTS; KKLEB NF-kB-GFP reporter, GFP fluorescence overnight; inhibition, % at 5 µM; 0.86% of 360,000 active; AID 588850, 2011;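 active = at least 50% inhibition at 5 µM, scaled per plate between neutral and stimulator controls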;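 also: PAF is a Pseudomonas aeruginosa culture filtrate used as stimulus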
Peg3 promoter: Peg3 promoter-driven luciferase inhibitors, primary screen, cell-based, HeLa, luciferase luminescence; HeLa PEG-Prom luciferase reporter, overnight; inhibition, % at 20 µM; 1.7% of 360,000 active;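 active = inhibition of at least 50% at 20 µM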
TRPM1 prom inh: inhibitors of MITF-dependent TRPM1 promoter reporter, primary screen, cell-based, SK-MEL-5, single point, luciferase; 0.83% of 330,000 active; inhibition, % at 12.5 µM; SK-MEL-5 TRPM1 promoter luciferase, 24 h; AID 488899, 2010;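 active = mean inhibition across replicates of 60% or more, whatever share of single replicates reaches that level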
Shn3 3UTR inh: reduction of Shn3 3'UTR firefly luciferase signal, primary screen, Schnurri-3 inhibitor project, cell-based, Clone20 osteoblasts, set 2; inhibition, % at 12.5 µM; Clone20 osteoblast Shn3 3'UTR firefly luciferase, 24 h; 0.52% of 360,000 active;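 active = mean inhibition of at least 75% with every replicate also reaching 75%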
EBV LMP1 NFkB: EBV LMP1-driven NF-kappaB luciferase reporter inhibitors, primary screen, cell-based, luminescence, single point; 0.69% of 350,000 active; LMP1-induced NF-kappaB luciferase reporter cells; inhibition, % at 12.5 µM; in the data active = inhibition above about 41%
CF NFkB inh conf: inhibitors of PAF-induced NF-kB signaling, retest, confirmation, cell-based, GFP fluorescence, single concentration | shares compounds with CF NFkB inh | KKLEB CF airway cells, overnight | inhibition, % at 5 µM | 64% of 1,300 active | AID 602472, 2012; in the data active = inhibition above about 40%;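 also: stimulus PAF is a Pseudomonas aeruginosa filtrate and not platelet activating factor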
Large screens that a line does not name were inactive (follow-up assays come after a bar, where shown).

CCN(CC)CCN(C(=O)c1ccc(C(=O)c2ccccc2)cc1)c1nc2cc3c(cc2s1)OCO3	none
Clc1ccccc1C1=Nn2c(nnc2-c2ccncc2)SC1	CF NFkB inh 78, EBV LMP1 NFkB 56 | CF NFkB inh conf 94
O=C(O)CCSc1nc2ccccc2n1-c1ccccc1	CF NFkB inh 56 | CF NFkB inh conf inactive
CCCCNc1c(-c2cccc(-c3ccc(OC)cc3)c2)nc2ccc(C)cn12	CF NFkB inh 68, Peg3 promoter 69 | CF NFkB inh conf 91
CSc1ccc(C(=O)Nc2cc(S(=O)(=O)N3CCOCC3)ccc2N2CCOCC2)cc1[N+](=O)[O-]	none
COc1ccccc1S(=O)(=O)c1ccccc1[N+](=O)[O-]	none
O=c1[nH]nc(Sc2ncnc3sccc23)n1CCc1ccccc1	CF NFkB inh 54 | CF NFkB inh conf 45
CC[C@H](CO)Nc1nc(Nc2cccc(Cl)c2)c2ncn(C(C)C)c2n1	CF NFkB inh 68, Peg3 promoter 94 | CF NFkB inh conf 92
COc1ccc(C(=O)NN(C)c2nc(-c3ccccc3)nnc2C(F)(F)F)cc1	none
CCOC(=O)N1CCN(CC(=O)Nc2ccc([N+](=O)[O-])cc2C(=O)Nc2ccccc2F)CC1	CF NFkB inh 67, Peg3 promoter 64 | CF NFkB inh conf inactive
Cn1c(=O)c2c(nc(NCCc3ccccc3)n2Cc2ccc(F)cc2)n(C)c1=O	none
COCc1cc(=O)n2[nH]cc(-c3ccccc3)c2n1	none
COc1ccc(-c2nc(C(=O)NCC3CCCO3)cc3c2[nH]c2ccccc23)cc1 (centres undefined)	none (no result: TRPM1 prom inh)
CCCCNC(=O)c1nc(-c2ccncc2)oc1-c1ccccc1	none (no result: TRPM1 prom inh, EBV LMP1 NFkB)
CC1(Cc2ccc3c(c2)OCO3)C(=O)Nc2c(Cl)ccc(Cl)c21 (centres undefined)	none (no result: TRPM1 prom inh, EBV LMP1 NFkB)
O=C(Nc1cccc(Cl)c1)Nc1csc([N+](=O)[O-])c1	CF NFkB inh 54 | CF NFkB inh conf 63
O=C(Nc1cccnc1)c1sc2cccc(F)c2c1Cl	CF NFkB inh 53 | CF NFkB inh conf 54
Cc1cscc1-c1ccc(C(=O)Nc2c(C)cccc2C)o1	none (no result: TRPM1 prom inh, EBV LMP1 NFkB)
CC1(C)CC(=O)c2sc(NC(=O)CCS(=O)(=O)c3ccccc3)nc2C1	CF NFkB inh 68 (no result: TRPM1 prom inh) | CF NFkB inh conf inactive
CC(NS(=O)(=O)c1ccc(Br)cc1F)[C@H](O)c1ccccc1 (some centres undefined)	none (no result: TRPM1 prom inh)
COCCCN=C1NN=C(c2cc(C)n(Cc3ccccc3Cl)c2C)CS1	CF NFkB inh 54 | CF NFkB inh conf 60
OC[C@@H]1CN(Cc2ccncc2)C[C@H](n2cnc3c(NCc4ccncc4)ncnc32)O1	none (no result: TRPM1 prom inh, EBV LMP1 NFkB)
C/C(=N\Nc1cc(N2CCOCC2)ncn1)c1cccc([N+](=O)[O-])c1	CF NFkB inh 56, Peg3 promoter 102 | CF NFkB inh conf 64
CC(=O)c1c(O)cc(O)c(C(C)=O)c1O	CF NFkB inh 59 | CF NFkB inh conf 52
C[C@@H]1CN([C@H](C)CO)C(=O)c2c(c3ccccc3n2C)-c2ccccc2CO[C@H]1CN(C)S(=O)(=O)c1cn(C)cn1	none (no result: TRPM1 prom inh)
CCOC(=O)C1(C)CCCN(C(=O)C(c2ccccc2)c2ccccc2)C1 (centres undefined)	none (no result: TRPM1 prom inh, EBV LMP1 NFkB)
CCOC(=O)[C@@H](NC(=O)/C=C/[C@H]1O[C@@H](n2cc(C)c(=O)[nH]c2=O)C[C@@H]1O)C(C)C	none (no result: TRPM1 prom inh, EBV LMP1 NFkB)
CC(=O)OCC(=O)[C@@]12OC(C)(C)O[C@@H]1CC1C3C[C@H](F)C4=CC(=O)C=CC4(C)[C@@]3(F)C(O)CC12C (some centres undefined)	CF NFkB inh 73 | CF NFkB inh conf inactive
Cc1ccc(-c2cc(C(=O)Nc3cc(C(=O)O)ccc3C)c3ccccc3n2)cc1	none
COc1ccc2ccc(O)c(CN3CCN(S(=O)(=O)c4cccc(C(F)(F)F)c4)CC3)c2c1	CF NFkB inh 70 | CF NFkB inh conf inactive
CC1(C(=O)NS(=O)(=O)c2ccc(Br)cc2)CCN1C(=O)C1CCCCC1 (centres undefined)	none (no result: TRPM1 prom inh, EBV LMP1 NFkB)
CN(C)Cc1ccccc1C(O)(c1ccccc1)c1ccccc1	none
C[C@H](CO)N1C[C@H](C)[C@@H](CN(C)C(=O)Nc2ccc(C(F)(F)F)cc2)Oc2c(NC(=O)CCC(F)(F)F)cccc2C1=O	none
COc1ccc(-n2c(C)c(C(C)=O)c3cc(O)ccc32)cc1	CF NFkB inh 69, EBV LMP1 NFkB 57 | CF NFkB inh conf 86
CCOC(=O)Cc1nnc2c(Nc3ccc(Cl)cc3)nc3nonc3n12	CF NFkB inh 51 | CF NFkB inh conf 59
O=c1cc(-c2ccccc2)[nH]n1-c1ccccc1	CF NFkB inh 58 | CF NFkB inh conf inactive
CC(=O)c1sc(NC(=O)CCS(=O)(=O)c2ccc(C)cc2)nc1C	CF NFkB inh 56 | CF NFkB inh conf inactive
C[C@@H]1C[C@H]2[C@@H]3C[C@H](F)C4=CC(=O)C=C[C@]4(C)[C@@]3(F)[C@@H](O)C[C@]2(C)[C@@]1(O)C(=O)CO	CF NFkB inh 78 | CF NFkB inh conf inactive
CCc1nnc(NC(=O)c2nc(Cl)ccc2Cl)s1	none
COC1(OC)C=CC(=O)C=C1NC(=O)c1ccccc1OC(C)=O	CF NFkB inh 66, Peg3 promoter 50 | CF NFkB inh conf 69
CC1=C(C(=O)OCc2ccc3c(c2)OCO3)C(c2cccc([N+](=O)[O-])c2)NC(=O)N1 (centres undefined)	CF NFkB inh 74 | CF NFkB inh conf 68
C=C1CCC[C@]2(C)C[C@H]3OC(=O)C(CN4CCCCC4CO)[C@H]3CC12 (some centres undefined)	CF NFkB inh 75, Peg3 promoter 62, TRPM1 prom inh 79, EBV LMP1 NFkB 91 | CF NFkB inh conf inactive
COc1ccc2[nH]c3c(c2c1)CCN1C(=O)C(CC(=O)NCCCN(C)C)C[C@H](C(=O)N2CCCCC2)[C@@]31CCc1ccccc1 (some centres undefined)	none
Oc1ccc(C[C@H]2CNC(=S)N2CC2CCCN2C[C@H](Cc2ccccc2)N2C[C@H](Cc3ccc(O)cc3)N(CC3CCCCCC3)C2=S)cc1 (some centres undefined)	CF NFkB inh 58 | CF NFkB inh conf 42
CC(=O)OCC(O)C1(O)CCC2C3CCC4=CC(=O)CCC4(C)C3C(O)CC21C (centres undefined)	none (no result: TRPM1 prom inh, EBV LMP1 NFkB)
CC(C)Cc1nc2oc3c(NCC4CCCO4)ncnc3c2c2c1CCC2 (centres undefined)	CF NFkB inh 76, Peg3 promoter 61 | CF NFkB inh conf 90
